Laboratory results reported in PubChem BioAssay (NCI).
Compounds without any hit were thinned out: in the full panel of roughly 83,000, 20% have a hit.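 Values shown are percent growth following 48 h exposure of cells in 96-well plates to a single concentration of compound; below 10 was considered active.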 The source made the active and inactive calls.

Assays:
Assay in all cases: NCI-60 one-dose screen, 48 h (100 = growth as untreated, 0 = no growth, -100 = all killed)
SK-MEL-2 melanoma = conditions: 10 µM unless noted
EKVX NSCLC = conditions: 10 µM unless noted
SN12C renal = conditions: 10 µM unless noted
UO-31 renal = conditions: 10 µM unless noted
TK-10 renal = conditions: 10 µM unless noted
ACHN renal = conditions: 10 µM unless noted
CAKI-1 renal = conditions: 10 µM unless noted
A498 renal = conditions: 10 µM
HL-60(TB) leukemia = conditions: 10 µM unless noted
CCRF-CEM leukemia = conditions: 10 µM unless noted
MOLT-4 leukemia = conditions: 10 µM unless noted
OVCAR-8 ovarian = conditions: 10 µM unless noted
OVCAR-5 ovarian = conditions: 10 µM unless noted
SK-OV-3 ovarian = conditions: 10 µM unless noted
IGROV1 ovarian = conditions: 10 µM unless noted
OVCAR-3 ovarian = conditions: 10 µM unless noted
HS 578T breast = conditions: 10 µM unless noted
OVCAR-4 ovarian = conditions: 10 µM unless noted
SR leukemia = conditions: 10 µM unless noted
RPMI-8226 leukemia = conditions: 10 µM unless noted

Measured: growth

CC(C)=CC1C(C(=O)OCc2cccc(Oc3ccccc3)c2)C1(C)C (configuration not stated)
inactive: SK-MEL-2 melanoma 108% | EKVX NSCLC 82.4% | SN12C renal 94.5% | UO-31 renal 76.5% | TK-10 renal 96.6% | ACHN renal 91.6% | CAKI-1 renal 59.6% | A498 renal 69.6% | HL-60(TB) leukemia 119% | CCRF-CEM leukemia 102% | MOLT-4 leukemia 83.3% | OVCAR-8 ovarian 100% | OVCAR-5 ovarian 101% | SK-OV-3 ovarian 102% | IGROV1 ovarian 93.1% | OVCAR-3 ovarian 102% | HS 578T breast 101%

C=CCn1cc(C=C2C(=O)N(C)C(=O)N(C)C2=O)c2ccccc21
inactive: SK-MEL-2 melanoma 102% | EKVX NSCLC 84.4% | SN12C renal 102% | UO-31 renal 78.2% | TK-10 renal 120% | ACHN renal 98.9% | CAKI-1 renal 90.3% | HL-60(TB) leukemia 121% | CCRF-CEM leukemia 87.9% | MOLT-4 leukemia 97.6% | OVCAR-8 ovarian 83.1% | OVCAR-5 ovarian 14.9% | OVCAR-4 ovarian 97.6% | SK-OV-3 ovarian 87.4% | IGROV1 ovarian 95.6% | OVCAR-3 ovarian 96.1% | HS 578T breast 76%
active: A498 renal -90.6%

ClCCN(CCCl)c1ccc(/C=N\N=C\c2ccc(N(CCCl)CCCl)cc2)cc1
active: UO-31 renal -16.2% | CAKI-1 renal 7.35%
inactive: SK-MEL-2 melanoma 36.7% | EKVX NSCLC 47.1% | SN12C renal 36.3% | TK-10 renal 47.2% | ACHN renal 40.1% | A498 renal 75% | CCRF-CEM leukemia 25% | OVCAR-5 ovarian 107% | OVCAR-4 ovarian 53% | SK-OV-3 ovarian 19.6% | IGROV1 ovarian 71.5% | OVCAR-3 ovarian 55.7%

CCOc1ccccc1C(=O)OCC(Cl)(Cl)Cl
inactive: SK-MEL-2 melanoma 116% | EKVX NSCLC 109% | SN12C renal 102% | UO-31 renal 94.4% | TK-10 renal 99.6% | ACHN renal 111% | CAKI-1 renal 98.7% | A498 renal 88.5% | CCRF-CEM leukemia 104% | MOLT-4 leukemia 105% | SR leukemia 93.9% | RPMI-8226 leukemia 107% | OVCAR-8 ovarian 102% | OVCAR-5 ovarian 109% | OVCAR-4 ovarian 111% | SK-OV-3 ovarian 106% | IGROV1 ovarian 106% | OVCAR-3 ovarian 109% | HS 578T breast 97.9%

COc1ccc(N(CC(=O)NCCC[Te]c2ccccc2)C(=O)CCSC2=C(C)C(=O)c3ccccc3C2=O)cc1
active: SK-MEL-2 melanoma -49.6% | EKVX NSCLC -2.22% | SN12C renal -8.2% | UO-31 renal -29.3% | TK-10 renal 8.99% | ACHN renal -51.4% | CAKI-1 renal -25.5% | A498 renal -32.2% | OVCAR-8 ovarian 8.05% | OVCAR-5 ovarian -57.4% | SK-OV-3 ovarian -55.6% | IGROV1 ovarian -68.3% | OVCAR-3 ovarian -40.4% | HS 578T breast -10.3%
inactive: OVCAR-4 ovarian 20.2%

C=CC[PH+](c1ccccc1)c1ccccc1.C=CC[PH+](c1ccccc1)c1ccccc1.[Cl][Pt][Cl]
active: CCRF-CEM leukemia 3.7% | MOLT-4 leukemia 7.63% | SR leukemia 1.56% | RPMI-8226 leukemia -12.1% | IGROV1 ovarian -17.4% | OVCAR-3 ovarian -9.31%
inactive: SK-MEL-2 melanoma 71.1% | EKVX NSCLC 50.8% | SN12C renal 30.6% | UO-31 renal 31.5% | TK-10 renal 73.7% | ACHN renal 35.9% | CAKI-1 renal 77.9% | A498 renal 99% | OVCAR-5 ovarian 96.1% | SK-OV-3 ovarian 99.1% | HS 578T breast 55.8%

CN(C)CC(C(=O)Cc1ccccc1)c1ccccc1 (configuration not stated)
active: UO-31 renal -74% | TK-10 renal -38.1% | OVCAR-3 ovarian 6.54%
inactive: SK-MEL-2 melanoma 82.2% | EKVX NSCLC 110% | SN12C renal 93.6% | ACHN renal 102% | CAKI-1 renal 82.1% | A498 renal 90.5% | HL-60(TB) leukemia 66.3% | CCRF-CEM leukemia 67.1% | MOLT-4 leukemia 78% | OVCAR-8 ovarian 34% | OVCAR-5 ovarian 133% | OVCAR-4 ovarian 91.7% | SK-OV-3 ovarian 124% | IGROV1 ovarian 84.8%

COc1ccc(C2=CC(c3ccc(OC)c(OC)c3)c3c(c4ccccc4oc3=O)O2)cc1OC (configuration not stated)
inactive: EKVX NSCLC 30.4% | SN12C renal 58.7% | UO-31 renal 21.8% | TK-10 renal 42% | ACHN renal 52.7% | MOLT-4 leukemia 11.9% | OVCAR-8 ovarian 36.2% | OVCAR-5 ovarian 60.2% | SK-OV-3 ovarian 25.6%
active: SK-MEL-2 melanoma 8.03% | CAKI-1 renal 7.77% | A498 renal -3.43% | HL-60(TB) leukemia -59.9% | CCRF-CEM leukemia -6.1% | OVCAR-3 ovarian -16.3% | HS 578T breast -5.68%

CN(C)C1C(=O)C(C(N)=O)=C(O)C2(O)C(=O)C3=C(O)c4c(O)cccc4C(C)(O)C3CC12.[Cl][Sb]([Cl])[Cl] (configuration not stated)
active: SK-MEL-2 melanoma -7.83%
inactive: EKVX NSCLC 41% | SN12C renal 41.8% | UO-31 renal 54.7% | TK-10 renal 42.4% | ACHN renal 59% | CAKI-1 renal 12.3% | HL-60(TB) leukemia 31.4% | CCRF-CEM leukemia 17% | MOLT-4 leukemia 36.9% | SR leukemia 19.2% | RPMI-8226 leukemia 15.4% | OVCAR-8 ovarian 21.3% | OVCAR-5 ovarian 143% | OVCAR-4 ovarian 44.2% | SK-OV-3 ovarian 76.9% | IGROV1 ovarian 45.1% | OVCAR-3 ovarian 38% | HS 578T breast 31.7%

CC1=C(CNO)C2=C(C)C3(CC3)[C@@](C)(O)C(=O)C2=C1
inactive: SN12C renal 18.7% | CCRF-CEM leukemia 73.9% | MOLT-4 leukemia 51% | RPMI-8226 leukemia 99.4% | HS 578T breast 40.2%
active: SK-MEL-2 melanoma -44.4% | EKVX NSCLC 9.85% | UO-31 renal -57.7% | TK-10 renal -0.334% | ACHN renal -48.3% | CAKI-1 renal -9.31% | A498 renal -70.9% | HL-60(TB) leukemia 8.14% | OVCAR-5 ovarian 1.01% | SK-OV-3 ovarian 4% | IGROV1 ovarian -8.2% | OVCAR-3 ovarian -16.5%

COc1cc(NCCCN=C(N)N)c2ncccc2c1
active: SN12C renal 2.57% | OVCAR-3 ovarian 7.99%
inactive: SK-MEL-2 melanoma 27.8% | EKVX NSCLC 70.6% | UO-31 renal 89.4% | TK-10 renal 80% | ACHN renal 100% | CAKI-1 renal 97.9% | A498 renal 73.6% | CCRF-CEM leukemia 95.8% | MOLT-4 leukemia 94.1% | SR leukemia 102% | RPMI-8226 leukemia 85.4% | OVCAR-8 ovarian 81.2% | OVCAR-5 ovarian 86.2% | SK-OV-3 ovarian 93.4% | IGROV1 ovarian 36% | HS 578T breast 88.8%

CN(C)CCCOc1ccc2c(c1)c(C(=O)C(=O)NCCO)cn2Cc1ccccc1
inactive: SK-MEL-2 melanoma 114% | EKVX NSCLC 102% | SN12C renal 104% | UO-31 renal 84% | TK-10 renal 116% | ACHN renal 99.2% | CAKI-1 renal 90.5% | A498 renal 59.8% | CCRF-CEM leukemia 102% | MOLT-4 leukemia 111% | SR leukemia 115% | RPMI-8226 leukemia 106% | OVCAR-8 ovarian 98.1% | OVCAR-5 ovarian 108% | OVCAR-4 ovarian 105% | SK-OV-3 ovarian 110% | IGROV1 ovarian 99.6% | OVCAR-3 ovarian 108% | HS 578T breast 99.6%

Clc1cc(N2CC2)nc(N2CC2)n1
active: CAKI-1 renal 5.82%
inactive: SK-MEL-2 melanoma 91% | EKVX NSCLC 107% | SN12C renal 48.5% | UO-31 renal 74.7% | TK-10 renal 104% | ACHN renal 22.2% | A498 renal 104% | CCRF-CEM leukemia 54.8% | MOLT-4 leukemia 46.6% | SR leukemia 34.7% | RPMI-8226 leukemia 80.4% | OVCAR-8 ovarian 64.5% | OVCAR-4 ovarian 95.2% | SK-OV-3 ovarian 71% | IGROV1 ovarian 109% | OVCAR-3 ovarian 107% | HS 578T breast 115%

C[C@]12CC[C@H]3[C@@H](CC[C@]4(O)C[C@@H](O[C@@H]5O[C@H](CO)[C@@H](O[C@@H]6OC[C@@H](O)[C@H](O)[C@H]6O)[C@H](O)[C@H]5O)CC[C@]34C=O)[C@@]1(O)CC[C@@H]2C1=CC(=O)OC1
active: SK-MEL-2 melanoma -32.6% | EKVX NSCLC -59.9% | SN12C renal -32.1% | UO-31 renal 6.18% | TK-10 renal -6.98% | ACHN renal -34.3% | CAKI-1 renal -5.08% | A498 renal -9.04% | CCRF-CEM leukemia -14.5% | MOLT-4 leukemia -36.3% | SR leukemia -31.7% | OVCAR-8 ovarian 2.06% | OVCAR-4 ovarian 2.78% | SK-OV-3 ovarian -3.1% | OVCAR-3 ovarian -34.5% | HS 578T breast 8.83%
inactive: RPMI-8226 leukemia 10% | OVCAR-5 ovarian 31.1% | IGROV1 ovarian 18.6%

COc1cc(C=C2c3ccccc3C(=O)c3ccccc32)ccc1OCCCCOc1cc2c(cc1OC)C(=O)N1CCCC1C=N2 (configuration not stated)
active: SK-MEL-2 melanoma -79.6% | EKVX NSCLC -49.8% | SN12C renal -68.6% | UO-31 renal -96% | TK-10 renal -70.2% | ACHN renal -62.8% | CAKI-1 renal -75.5% | A498 renal -78.6% | CCRF-CEM leukemia -24% | MOLT-4 leukemia -53.2% | SR leukemia -84.7% | RPMI-8226 leukemia -10% | OVCAR-8 ovarian -30.4% | OVCAR-4 ovarian -41.1% | SK-OV-3 ovarian -52.4% | IGROV1 ovarian -85% | OVCAR-3 ovarian -75.2% | HS 578T breast -25.9%

CNC(=O)Oc1ccc(N(C)C)cc1C(C)C
inactive: SK-MEL-2 melanoma 103% | EKVX NSCLC 95.5% | SN12C renal 98.2% | UO-31 renal 88.7% | TK-10 renal 95% | ACHN renal 99.4% | CAKI-1 renal 40.9% | A498 renal 101% | MOLT-4 leukemia 75.3% | SR leukemia 123% | OVCAR-8 ovarian 105% | OVCAR-5 ovarian 99.8% | OVCAR-4 ovarian 85.9% | SK-OV-3 ovarian 105% | IGROV1 ovarian 109% | OVCAR-3 ovarian 97.7% | HS 578T breast 94.8%

O=C1N[C@@H]2[C@@H](O)[C@@H](O)[C@H](O)C[C@H]2c2cc3c(c(O)c21)OCO3
active: SK-MEL-2 melanoma -63.6% | EKVX NSCLC -26.3% | SN12C renal -18.4% | UO-31 renal -31% | TK-10 renal -12.6% | ACHN renal -45.5% | CAKI-1 renal -7.77% | HL-60(TB) leukemia -37.8% | CCRF-CEM leukemia 2.84% | MOLT-4 leukemia -6.14% | SR leukemia 6.14% | RPMI-8226 leukemia -24.2% | OVCAR-8 ovarian -7.71% | OVCAR-5 ovarian -13.4% | OVCAR-4 ovarian -23.7% | SK-OV-3 ovarian -11.2% | IGROV1 ovarian -7.85% | OVCAR-3 ovarian -10.8% | HS 578T breast -14.2%
